Laboratory results from PubChem BioAssay (NCI).
About 83,000 compounds went through this panel and 20% of them were active in at least one assay; those are over-represented in the sample as a whole.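 Values shown are percent growth following 48 h exposure of cells in 96-well plates to a single concentration of compound; below 10 was considered active.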 Values without a mark were called inactive. Activity calls are given as the source filed them.

What follows are molecules tested on M14 melanoma (assay: NCI-60 one-dose screen, 48 h (100 = growth as untreated, 0 = no growth, -100 = all killed)). Conditions: 10 µM unless noted.
Experimental: Growth inhibition of the M14 human tumor cell line is measured as a screen for anti-cancer activity. Cells are grown in 96 well plates and exposed to the test compound for 48 hours. Compounds are tested at a single concentration, which is 10^-5 M for most compounds. The reported endpoint is percent growth (GI% or GIPRCNT), where numbers from 0 - 100% represent growth inhibition, and numbers from -100% - 0 represent cell death. For example, a value of 40 represents 60% growth inhibition. A value of 0 means no net growth occurred over the course of the experiment. A value of -40 indicates 40% of cells at the beginning of the experiment died by the end of the experiment. A value of -100 means all cells are dead at the end of the experiment.
NCI-60 Human Tumor Cell Lines Screen was performed using the standard one-dose NCI protocol, which is described in more detail at https://dtp.cancer.gov/discovery_development/nci-60/default.htm.
Compounds with GIPRCNT values below 10 were considered active. Activity score was based on GIPRCNT using the following formula: […]
Score is 0 for GIPRCNT values of 100 or above, 50 for GIPRCNT values of 0, and 100 for GIPRCNT values of -100.

Compound | growth
Oc1cccc(CNC2CCCCC2)c1 | 99.9%
Cc1ccc(OC(=O)c2ccccc2)cc1 | 113%
O=C1NC(=O)C(c2ccccc2)O1 (stereo not given) | 100%
CCCC(=O)c1cccs1 | 105%
O=c1[nH]c(=O)c2cc(Cl)cc(Cl)c2[nH]1 | 102%
NNc1ncnc2c1ncn2C1OC(CO)C(O)C1O (stereo not given) | 31.6%
N=C(N)c1nn(C2OC(CO)C(O)C2O)c2nc[nH]c(=O)c12 (stereo not given) | -54.8% (active)
CC(=O)N(C(C)=O)c1ccc(C)cc1 | 114%
COC1OC(COC(C)=O)C(OC(C)=O)C(OC(C)=O)C1OC(C)=O (stereo not given) | 104%
O=Cc1ccc(O)c(O)c1 | 94.5%
CCCCc1ccc2nc(NC(=O)OC)[nH]c2c1 | 8.08% (active)
Nc1ccc(F)c(Cl)c1F | 97.2%
Cc1[nH]c(=S)[nH]c(=O)c1C | 109%
Cc1ccc(C)c2c1CCC2=O | 95.7%
CC(C)c1ncc([N+](=O)[O-])n1C | 103%
Cc1ccc(NCN2C(=O)c3ccccc3C2=O)c(C)n1 | 97.6%
COC1(OC)C2(Cl)C(Cl)=C(Cl)C1(Cl)C1COCC12 (stereo not given) | 100%
CCN(CC)c1ccc2nc3ccc(N=Nc4ccc(N(C)C)cc4)cc3[n+](-c3ccccc3)c2c1 | -75% (active)
OC(CBr)CCBr (stereo not given) | 104%
CCOC(=O)CNC | 104%

Compound | growth
O=S(=O)(O)c1cccnc1 | 140%
Cc1cc(CO)c(O)c(CO)c1 | 97.6%
O=c1nc(Nc2cccc(Cl)c2)oc2cc(Cl)oc(=O)c12 | 66.2%
C=CC1=NC(C)(C)CC(C)O1 (stereo not given) | 112%
Nc1ncnc(Nc2ccccc2)n1 | 106%
CC(O)C(F)(F)C(F)(F)C(F)(F)F (stereo not given) | 103%
OC1Cc2ccccc2C1 | 94.9%
O=c1n(CC2CO2)c(=O)n(CC2CO2)n1CC1CO1 (stereo not given) | 48.1%
C1CCc2onc(-c3noc4c3CCCCC4)c2CC1 | 112%
O=[N+]([O-])c1ccc2[nH]c(=S)n(/C=C(/c3ccc(Cl)cc3Cl)S(=O)(=O)Cc3ccc(Cl)cc3Cl)c2c1 | 93.6%
C=C1CC2(OC1=O)C(=O)N(C)c1ccc(I)cc12 (stereo not given) | -76.6% (active)
CN(C(=S)S(=O)(=O)C12CC3CC(CC(C3)C1)C2)c1ccccc1 | 107%
CC(=O)OCC1OC(n2cnc3c(=S)nc(N)[nH]c32)C(OC(C)=O)C1OC(C)=O (stereo not given) | 37.6%
COC1CC(OC(=O)c2ccc([N+](=O)[O-])cc2)C(COC(=O)c2ccc([N+](=O)[O-])cc2)O1 (stereo not given) | 110%
N#C/C(=C\c1ccc2c(c1)OCO2)c1ccccc1 | 59%
Cc1cccnc1NC1OC(=O)c2ccccc21 (stereo not given) | 95.7%
Cc1cc(Cc2ccccc2)c(O)c(Cc2ccccc2)c1 | 91.5%
CN(C)Cc1ccccn1 | 97.9%
CC(C)c1ccc(C(=O)OCCCl)cc1 | 93.6%
O=C(O)c1c[nH]c2ccccc2c1=O | 101%
